PubChem BioAssay (NCI)
This is part of a sample that, as a whole, favours compounds with a hit. Of some 83,000 tested, about 20% had one in any assay.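 Cells were grown in 96-well plates and exposed to the test compound at a single concentration for 48 hours; results are reported as percent growth, with values below 10 considered active.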 A number with no mark means an inactive call. Active and inactive are the calls of the source.

system: HS 578T breast; assay: NCI-60 one-dose screen, 48 h (100 = growth as untreated, 0 = no growth, -100 = all killed); conditions: 10 µM unless noted
Description: Growth inhibition of the HS 578T human tumor cell line is measured as a screen for anti-cancer activity. Cells are grown in 96 well plates and exposed to the test compound for 48 hours. Compounds are tested at a single concentration, which is 10^-5 M for most compounds. The reported endpoint is percent growth (GI% or GIPRCNT), where numbers from 0 - 100% represent growth inhibition, and numbers from -100% - 0 represent cell death. For example, a value of 40 represents 60% growth inhibition. A value of 0 means no net growth occurred over the course of the experiment. A value of -40 indicates 40% of cells at the beginning of the experiment died by the end of the experiment. A value of -100 means all cells are dead at the end of the experiment.
NCI-60 Human Tumor Cell Lines Screen was performed using the standard one-dose NCI protocol, which is described in more detail at https://dtp.cancer.gov/discovery_development/nci-60/default.htm.
Compounds with GIPRCNT values below 10 were considered active. Activity score was based on GIPRCNT using the following formula: […]
Score is 0 for GIPRCNT values of 100 or above, 50 for GIPRCNT values of 0, and 100 for GIPRCNT values of -100.

Question: With `CC1=C(O)C(=O)C(C(C#N)(C#N)C(C#N)C#N)C1` (stereo not given) as the compound, how does the growth read?
Answer: 98.9%

Question: Which growth does the source give for `CN1CCN(c2nc(NCCCCNc3ccnc4cc(Cl)ccc34)c3ccccc3n2)CC1` here?
Answer: 81.1%

Question: `CC(C)(C)CC(C)(C)c1ccc(OCCOCC[N+](C)(C)Cc2ccccc2)cc1` was tested. Which growth did it give?
Answer: 26.1%

Question: For `COc1cc(-c2nn(-c3ccc(C)cc3)cc2C(=O)O)ccc1O`, which growth is on record?
Answer: 103%

Question: How did the growth turn out when `O=C(Cc1ccc(/C=C/C(=O)c2ncc[nH]2)cc1)Nc1ccc(F)cc1` was run?
Answer: 35.4%

Question: For `CC(=O)c1nc2ccccc2n1CC(=O)c1cccc(Cl)c1`, which growth is on record?
Answer: 19%

Question: Which growth does the source give for `Nc1nc2ccc3[nH]ncc3c2c2c1CCCC2` here?
Answer: -9.88% (active)

Question: For `NC(=O)c1cc(I)ccc1NC(=O)/C=C/c1ccccc1Cl`, which growth is on record?
Answer: -17.6% (active)

Question: Which growth does the source give for `CCc1nnc(CNc2ccc(Cl)cc2)o1` here?
Answer: 102%

Question: Which growth does the source give for `COc1ccc(-c2cc(=O)c3c(OC)c4ccoc4cc3o2)cc1` here?
Answer: 120%

Question: `OC(c1cc2cc(Cl)c(Cl)cc2c2cc(C(F)(F)F)ccc12)C1CCCCN1` (stereo not given) was tested. Which growth did it give?
Answer: -50.4% (active)

Question: For `N#CCCN=Nc1c(O)[nH]c2ccc([N+](=O)[O-])cc12`, which growth is on record?
Answer: 103%

Question: How did the growth turn out when `CC(=O)c1cc2c(N)c(C(=O)Nc3cccc(F)c3C)sc2nc1C` was run?
Answer: 80.1%

Question: How did the growth turn out when `CN(C)c1ccc(N=Nc2ccccn2)c(O)c1` was run?
Answer: 60.9%

Question: How did the growth turn out when `CC[C@]1(O)C[C@@H]2CN(CCc3c([nH]c4ccccc34)[C@@](C(=O)OC)(c3cc4c(cc3OC)N(C)[C@H]3[C@@](O)(C(N)=O)[C@H](O)[C@]5(CC)[C@@H]6C[C@@H]6CN6CC[C@]43[C@@H]65)C2)C1` was run?
Answer: 30.2%

Question: How did the growth turn out when `C[n+]1ccccc1/C=C/c1ccc2cccc(O)c2n1` was run?
Answer: 108%

Question: With `CC(C)(C)c1cc(/C=N\NC(=O)/C=C/C=C/c2ccc3c(c2)OCO3)c(O)c(C(C)(C)C)c1` as the compound, how does the growth read?
Answer: 13.6%

Question: Which growth does the source give for `Cc1ccc2c(C(C[N+](=O)[O-])c3ccccc3)c(-c3ccccc3)[nH]c2c1` (stereo not given) here?
Answer: 1.97% [9.5 µM] (active)

Question: With `COc1cc(CNc2oc(-c3ccccc3)c(-c3ccccc3)c2C#N)cc(CN2CCN(C)CC2)c1O` as the compound, how does the growth read?
Answer: 70.5%

Question: `CC1SC(c2ccc(N(C)C)cc2)N(NC(=O)C(O)(c2ccccc2)c2ccccc2)C1=O` (stereo not given) was tested. Which growth did it give?
Answer: 103%

Question: Which growth does the source give for `COc1cc2c(cc1O)CC[C@@H]1[C@@H]2CC[C@]2(C)[C@@H](NCCN(C)C)CC[C@@H]12` here?
Answer: -56.9% (active)

Question: With `COc1ccc(-c2n[nH]nc2-c2csc3ccccc23)cc1OC` as the compound, how does the growth read?
Answer: 6.17% (active)

Question: With `CC1=C[C@H]2c3c(c(O)c(O)c4oc5cc(O)ccc5c(=O)c34)[C@H](c3cc(O)c(O)c4oc5cc(O)ccc5c(=O)c34)[C@H]2C(C)(C)C1` as the compound, how does the growth read?
Answer: 22.4%

Question: For `COc1ccc(Nc2nc(SC)nc(-c3cccc([N+](=O)[O-])c3)c2C#N)cc1`, which growth is on record?
Answer: 42.1%

Question: How did the growth turn out when `C#CCOc1ccc2ncnc(N3CCN(C(=O)CCl)CC3)c2c1` was run?
Answer: 94.6% [8.25 µM]

Question: Which growth does the source give for `CSc1nc(NCc2ccccc2)c(C#N)c(-c2cccc([N+](=O)[O-])c2)n1` here?
Answer: 92%

Question: With `c1ccc2[nH]c(-c3ccc(Nc4nc(N5CCCC5)nc5[nH]ncc45)cc3)nc2c1` as the compound, how does the growth read?
Answer: -34% (active)

Question: For `C=CC(COC(c1ccccc1)(c1ccccc1)c1ccccc1)N(CC)CC` (stereo not given), which growth is on record?
Answer: 85.7%

Question: How did the growth turn out when `COc1cccc(Nc2nc(SC)nc(-c3cccc([N+](=O)[O-])c3)c2C#N)c1` was run?
Answer: 45%

Question: With `COc1cccc(-c2nc3sccn3c2-c2ccnc(NCCNS(=O)(=O)c3ccc(F)cc3)c2)c1` as the compound, how does the growth read?
Answer: 52.4%

Question: For `O=C1/C(=C/c2cn(-c3ccccc3)nc2-c2ccccc2)SC(=S)N1CCc1ccccc1`, which growth is on record?
Answer: 104%

Question: Which growth does the source give for `O=C(N/N=C/c1ccccc1O)c1ccccc1Nc1ccnc(C(F)(F)F)c1` here?
Answer: 34.3%

Question: Which growth does the source give for `Cc1nn(-c2cc(=O)[nH]c3ccccc23)c(N)c1C#N` here?
Answer: 98.6%

Question: `COc1cccc(-c2nc3sccn3c2-c2ccnc(NCCNS(=O)(=O)c3ccccc3)c2)c1` was tested. Which growth did it give?
Answer: 35.7%

Question: `N#Cc1nnn(-c2ccc(S(N)(=O)=O)cc2)c1NCC(=O)c1ccccc1` was tested. Which growth did it give?
Answer: 98.3%

Question: For `CCCCCCCCCCCCC[N+](C)(C)Cc1ccccc1`, which growth is on record?
Answer: -31.4% (active)

Question: With `Cc1nc2c3c(-c4ccccc4)c(-c4ccccc4)oc3ncn2n1` as the compound, how does the growth read?
Answer: 95.8%

Question: For `COc1ccc(-n2nc(C)c3c(Nc4ccc(NC(=O)Nc5ccc(Cl)c(C(F)(F)F)c5)cc4)ncnc32)cc1`, which growth is on record?
Answer: -12% (active)

Question: With `NC(=NCCCOc1ccc(Cl)cc1)Nc1ccc(C(F)(F)F)cc1` as the compound, how does the growth read?
Answer: 52.4%

Question: For `Nc1ccn(-c2ccc(Br)cc2)c(=O)n1`, which growth is on record?
Answer: 122%
